These results are taken from PubChem BioAssay (EPA / NIEHS).

Active and inactive are the calls of the source. The calls were made as follows: active = hit-call score of the fitted dose curve at least 0.9, where 1 is the maximum; inactive = score below 0.9.

The experiment in a line: ATG_TGFb_CIS: Attagene CIS-FACTORIAL HepG2 Assay for human Transforming Growth Factor (TGF) (AID 2282967). Particulars: HepG2 Attagene CIS TGFb reporter, mRNA transcription; actives raise or lower the signal. The protocol: ATG_CIS is a cell-based, multiplexed-readout assay that uses HepG2, a human liver cell line, with measurements taken at 24 hours after chemical dosing in a 24-well plate.ATG_TGFb_CIS is one of 52 assay component(s) measured or calculated from the ATG_CIS assay. It is designed to make measurements of mRNA induction, a form of inducible reporter, as detected with fluorescence intensity signals by Reverse transcription polymerase chain reaction (RT-PCR) and Capillary electrophoresis technology.Data from the assay component ATG_TGFb_CIS was analyzed into 1 assay endpoint. This assay endpoint, ATG_TGFb_CIS, was analyzed with bidirectional fitting relative to DMSO as the negative control and baseline of activity. Using a type of inducible reporter, measures of mRNA for gain or loss-of-signal activity can be used to understand the reporter gene at the transcription factor-level as they relate to the gene TGFB1. Furthermore, this assay endpoint can be referred to as a primary readout, because this assay has produced multiple assay endpoints where this one serves a reporter gene function. To generalize the intended target to other relatable targets, this assay endpoint is annotated to the growth factor intended target family, where the subfamily is transforming growth factor beta.
Human liver HepG2 cells are transiently transfected with multiple reporter transcription units (MRTUs) in 6-well plates using FuGene 6 reagent (Roche; 3 ml FuGene/1 mg DNA). The MRTU constructs are regulated by a cis-regulating element (promoter). […] A major difference between the CIS and TRANS system is that in CIS activities of endogenous TFs are measured, whereas the TRANS assay evaluates changes in activities of exogenous, chimeric NR-Gal4 proteins. […] At the end of 24 hour incubation, total RNA was isolated using TriZol reagent (Invitrogen). The isolated RNA is then reverse-transcribed using oligo(dT) primer and Mo-MLV reverse transcriptase (Invitrogen) with DNAse I (Ambion) treatment for 30 min. The one-tenth of the produced cDNA was amplified by PCR using Taq DNA polymerase (Invitrogen) and two reporter sequence-specific primers. The PCR products were fluorescently labeled by primer extension with 6-arboxyfluorescein (6-FAM) 5'-labeled reporter sequence-specific primer (2 min at 95 C, 20 s at 68 C and 10 min at 72 C) and these products were digested with 5U of HpaI (New England Biolabs) for 2h at 37 C. The fragments were purified using Qiaquick PCR columns (Qiagen), analyzed on an ABI 3130xL genetic analyzer (Applied Biosystems) with peak positions identified by using a set of X-rhodamine (ROX)-labeled MapMarker1000 molecular weight standards (BioVentures). The raw capillary electrophoresis data was processed using Attagraph software (Attagene).
Regarding `OC[C@H]1O[C@@H](O[C@H]2[C@H](O)[C@@H](O)[C@H](O)O[C@@H]2CO)[C@H](O)[C@@H](O)[C@H]1O`, the result was inactive.

For `c1ccc(Cc2ccccc2)cc1`, the call was inactive.

`CC(C)Cc1ccc(C(C)C(=O)O)cc1` (stereo not given): the outcome was inactive.

As to `CCC(C)C1CCCCC1=O` (stereo not given), the result was inactive.

Turning to `OCC=Cc1ccccc1`, the result was inactive.

In the case of `CC(C)COC(=O)c1ccccc1O`, the outcome was inactive.

`NC(N)=S`: the compound was classed as inactive.

As for `CC(=O)OC/C=C(C)/C=C/C=C(C)/C=C/C1=C(C)CCCC1(C)C`, the AC50 was 1.23 µM (active).

Take `CC(=O)OC(C)(C)C1CC=C(C)CC1` (stereo not given): the outcome was inactive.

With `CC/C=C\CCOC(=O)C(C)C`, the outcome was inactive.

With `CCCCOCCOCCOCCO`, the call was inactive.

With `O=c1cc[nH]cc1`, the AC50 was 0.0823 µM (active).

In the case of `CN(C)C(=O)Nc1ccccc1`, the outcome was inactive.

`CC=CC(=O)C1=C(C)C=CCC1(C)C`: the compound was called inactive.

`CCCCCCCCCCO[C@@H]1O[C@H](CO)[C@@H](O)[C@H](O)[C@H]1O`: the compound was called inactive.

In the case of `C=C(C)C(=O)OCCN(C)C`, the compound was called inactive.

As for `c1ccc(Sc2ccccc2)cc1`, the compound was called inactive.

With `N#CCCNCCC#N`, the result was inactive.

Regarding `CNC(=C[N+](=O)[O-])NCCSCc1ccc(CN(C)C)o1`, the compound was classed as inactive.

As to `NS(=O)(=O)c1cc(C(=O)O)c(NCc2ccco2)cc1Cl`, the call was inactive.

Turning to `CC(=O)c1ccc2ccccc2c1`, the result was inactive.

As to `CC1=CCC(C(C)C)=CC1`, the compound was called inactive.

In the case of `CC(=O)C1C(=O)C=C(C)OC1=O` (stereo not given), the call was inactive.

For the compound `CCCOC(=O)CC`, the compound was classed as inactive.

For the compound `CCC(C)(C)C1CCC(OC)CC1` (stereo not given), the outcome was inactive.

Consider `CCO[Si](CC)(OCC)OCC`, for which the AC50 was 160 µM (active).

As to `O=C1OCc2ccccc21`, the compound was called inactive.

As for `CC(C)C(=O)c1ccccc1`, the compound was classed as inactive.

For the compound `CN(C)C`, the call was inactive.

In the case of `O=C1CCCCCCCCCCCC(=O)OCCO1`, the outcome was inactive.

For the compound `CCCCCCC(C)O` (stereo not given), the compound was called inactive.

In the case of `CCCCCCCCOC(C)=O`, the compound was called inactive.

In the case of `CCC(C)(C)C1CCC(=O)CC1`, the outcome was inactive.

On to `CCC(=O)OC(C)(C)C1CC=C(C)CC1` (stereo not given), for which the call was inactive.

For the compound `CC1=CC[C@@H](C(C)(C)O)CC1`, the compound was classed as inactive.

As for `CCCCCCCC(=O)N(C)C`, the compound was classed as inactive.

As to `NC(=O)NC(N)=O`, the outcome was inactive.

Regarding `CCC(=O)OCC=Cc1ccccc1`, the compound was called inactive.

Take `COC(=O)c1cccc(C(=O)OC)c1`: the compound was classed as inactive.

As for `C=CCOC(=O)/C=C\C(=O)OCC=C`, the result was inactive.
